Source: PubChem BioAssay
Only some compounds are listed: those with a hit (about 3.8% of all), similar ones and a draw of the others.
ATXN2 expr inh: reduces ATXN2 reporter expression in HEK-293 cells; HEK-293 ATXN2-luciferase reporter, luminescence, 24 h; hit rate 0.72% among 360,000; AID 1745845; Potency, µM (highest dose often 57 µM), hits mostly inhibitors; also: nearly all actives have a fitted effect of over 55% in size
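ATXN2-luciferase reporter cells (luciferase flanked by upstream and downstream ATXN2 gene portions) were treated 24 h at 37 °C with compounds at up to 57 uM. SteadyGlo luminescence gave expression; GF-AFC fluorescence gave viability.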
TGFb inhibitor: blocks TGF-b signaling; AID 588855; Potency, µM (highest dose often 46.1 µM), most hits filed as inhibitors; hit rate 1.2% among 410,000; HepG2 CAGA-GFP TGF-b/SMAD3 reporter, GFP fluorescence, 18 h; TGF-beta stimulated, 500 pg/mL final; also: nearly all actives have a fitted effect of over 65% in size
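GFP signal (ex488/em500-530) from TGF-beta-stimulated HEPG2 CAGA-GFP cells, 500 pg/mL final, 18 h at 37 degrees C in DMEM plus 1% FBS, normalized to unstimulated and DMSO-stimulated controls.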
ATXN viability: cell viability loss in ATXN counter-screen; S2 cells (HEK-293 line with an ATXN2-luciferase reporter) viability, CellTiter-Fluor protease fluorescence, 24 h; Potency, µM (series often up to 56.7 µM), hits mostly cytotoxic; hit rate 0.49% among 400,000; also: nearly all actives have a fitted effect of over 40% in size
A549 viability: A549 cytotoxicity, counter-screen for Nrf2 inhibitors | Potency, µM (top dose mostly 46 µM), hits mostly inhibitors | hit rate 0.16% among 390,000 | AID 504648 | A549 ARE-Fluc cells, CellTiter-Fluor viability, 18-24 h
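Cytotoxicity counterscreen: CellTiter-Fluor fluorescence was measured in A549 ARE_Fluc cells after 18-24 h of compound exposure in a concentration series. The subsequent BugLite luminescent read reports ARE-luciferase activity.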
Nrf2 inh: blocks Nrf2 signaling; Potency, µM (doses to about 46 µM), most hits filed as inhibitors; hit rate 2.1% among 360,000; AID 504444; A549 ARE-Fluc reporter, luciferase luminescence, 18-24 h; also: nearly all actives have a fitted effect of over 60% in size
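Quantitative HTS in A549 cells stably bearing an antioxidant response element-firefly luciferase construct. Inhibition of Nrf2-driven transcription was scored by luminescence after 18-24 h of compound exposure at 37 °C.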
HepG2 tox: HepG2 cytotoxicity, counter-screen for TGF-b inhibitors | HepG2 CAGA-GFP viability, ATP luminescence, 18 h | hit rate 0.76% among 410,000 | Potency, µM (highest dose often 46.1 µM), most hits filed as cytotoxic
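HepG2 CAGA-GFP cells (1000/well, DMEM with 1% FBS) received compound, then TGF-beta at 500 pg/mL final, and were incubated 18 hours at 37 degrees C. Viability was read by CellTiter-Glo luminescence. Media-only wells were set as complete cell-killing and DMSO as no toxicity.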
Numbers stand for hits; i = inactive; ? = inconclusive; nt = no result shown; [ ] = another dose, or the depositor's remark. Calls follow the shape of the dose curve; as a rule, active = well fitted curve in the direction sought with a large enough effect; inconclusive = small, poorly fitted or top-dose-only effect, or another doubt; inactive = no such curve, though single readings can be large; an effect the other way counts as inactive or inconclusive.

SMILES	ATXN2 expr inh	TGFb inhibitor	ATXN viability	A549 viability	Nrf2 inh	HepG2 tox
CCOC(=O)c1coc(C(=O)OCC)c1C(=O)OCC	i	i	i	i	i	i
O=C(NCCc1nc2ccc(Cl)cc2[nH]1)C1CCC(=O)N(Cc2cccc(F)c2)C1 (stereo unspecified)	i	i	i	i	i	i
CC(C)(C)c1ccc(C(=O)NC2(C(F)(F)F)NC(=O)N(CCc3ccccc3)C2=O)cc1 (stereo unspecified)	?	10µM	?	?	?	20µM
Cc1ccc2c(C(=O)CN3CCN(c4ccccc4)CC3)c(C)[nH]c2c1	i	i	?	i	nt	i
CN(C1=C(N2CCCCC2)C(=O)c2ccccc2C1=O)c1ccccc1	i	18µM	?	i	i	i
Cc1nc2c(O)c3c(c(O)c2nc1C)C1C=CC3CC1	28µM	?	5.6µM	i	i	i
N=c1c2c(-c3ccccc3)c(-c3ccccc3)n(Cc3ccco3)c2ncn1CCCn1ccnc1	i	?	?	?	?	i
CC(C)Cc1nnc(NC(=O)CCC(=O)N2CCN(Cc3ccc(F)cc3)CC2)s1	i	i	i	i	?	i
CCc1ccc2[nH]c(=O)c(CN(CCN(C)C)C(=O)Nc3ccccc3OC)cc2c1	i	i	i	i	i	i
COC(=O)/C=C/c1oc2ccccc2c1C	i	i	i	i	i	i
COc1ccc(C(=O)N/C(=C/c2cccs2)c2nc3ccccc3[nH]2)cc1OC	nt	i	?	i	i	i
Cc1nc2ccccc2n1Cc1ccccc1	nt	i	?	i	21µM	i
C[C@H]1CN([C@@H](C)CO)C(=O)c2cccc(NC(=O)Nc3ccc(C(F)(F)F)cc3)c2O[C@@H]1CN(C)S(=O)(=O)c1ccc(Cl)cc1	?	?	nt	?	?	i
Cc1ccc(NC(=O)CSc2ncnc3ccccc23)cc1S(=O)(=O)N1CCOCC1	i	?	i	i	23µM	i
CCN(C(=O)Cn1nc(Cc2cccnc2)c2ccccc2c1=O)c1cc(C)ccc1C	nt	?	nt	i	18.4µM	i
CN1C(=O)/C(=C/c2cccc(Cl)c2)Sc2ccc(C(=O)N3CCOCC3)cc21	?	i	i	i	15µM	i
O=C(O)C(Cc1c[nH]c2ccccc12)N1C(=O)C2C3c4ccccc4C(c4ccccc43)[C@@H]2C1=O (stereo partly specified)	i	i	i	i	i	i
C[C@H](CO)N1C[C@H](C)[C@@H](CN(C)C(=O)Nc2ccc(F)cc2)Oc2ncc(-c3ccc(F)cc3)cc2C1=O	i	i	i	nt	nt	i
CCCNC(=O)Cc1c(C)n(C(=O)c2ccc(Cl)cc2)c2ccc(OC)cc12	i	i	i	i	18µM	i
CC(O)CNCCNCc1c(OCc2ccccc2)ccc2ccccc12 (stereo unspecified)	25µM	11µM	?	i	?	i
O=C(NC1CCCCC1)c1ccc([N+](=O)[O-])o1	i	?	i	i	i	i
CCOc1ccc(OCc2ccc(C(=O)N/N=C(\C)c3ccccn3)cc2)cc1	2.82µM	i	?	?	?	i
O=C(NCCc1cn2ccccc2n1)c1cc(COc2ccc3ncccc3c2)on1	?	i	?	?	16.4µM	i
COc1ccc(-c2cc3nc(NCCCN(C)C)n(C)c(=O)c3s2)c(C)c1	i	?	i	nt	nt	3.5µM
CSc1cccc(NC(=O)C2CCN(S(=O)(=O)c3ccc4c(c3)NC(=O)CO4)CC2)c1	?	i	i	i	23µM	i
O=C(c1[nH]ncc1-c1ccccc1)C1CO1 (stereo unspecified)	i	i	i	i	i	13µM
Clc1ccccc1/C=C/c1nc(-c2ccccn2)no1	5µM	i	i	i	?	i
CC(OC(=O)c1nc(Cl)ccc1Cl)C(=O)NCc1ccccc1 (stereo unspecified)	nt	i	i	nt	nt	i
O=C(Nc1ccc(S(=O)(=O)N2CCc3ccccc32)cc1)c1ccco1	i	?	i	i[1.84 µM]	23µM	i
